# An excerpt weighted towards active compounds, which were near 4.6% of everything screened.
# ADAM10 inh – inhibits human ADAM10; O14672; recombinant ADAM10, EDANS/DABCYL FRET peptide cleavage, 3 h; inhibition, % at 7 µM; actives 0.62% (n = 370,000); AID 720582;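 active = inhibition above a per-campaign cutoff equal to the mean of compounds falling between control-based bounds plus 3 SD, cut at about 20% in these data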;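 note: 0% = DMSO wells while the 100% control is not disclosed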
# Target sequence (O14672 214-748 limits assumed): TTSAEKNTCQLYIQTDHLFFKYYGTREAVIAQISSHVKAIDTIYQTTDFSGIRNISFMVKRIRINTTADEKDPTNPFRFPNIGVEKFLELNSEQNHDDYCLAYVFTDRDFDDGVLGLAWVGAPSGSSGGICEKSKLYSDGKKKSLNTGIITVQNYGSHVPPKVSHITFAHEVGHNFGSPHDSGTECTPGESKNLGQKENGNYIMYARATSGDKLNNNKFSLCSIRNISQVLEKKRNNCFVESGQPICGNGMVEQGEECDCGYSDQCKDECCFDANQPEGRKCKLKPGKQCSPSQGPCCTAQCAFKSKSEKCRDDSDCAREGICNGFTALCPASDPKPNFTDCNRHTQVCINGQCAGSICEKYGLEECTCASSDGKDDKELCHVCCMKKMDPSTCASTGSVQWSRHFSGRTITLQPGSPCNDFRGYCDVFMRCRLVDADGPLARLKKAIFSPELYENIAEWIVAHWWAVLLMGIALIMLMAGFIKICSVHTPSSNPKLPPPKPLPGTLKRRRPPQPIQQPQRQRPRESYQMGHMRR
# FAS TE block – blocks the thioesterase domain of human fatty acid synthase; P49327; inhibition, % at 15 µM; AID 602261; actives 0.67% (n = 360,000); recombinant FAS-TE, OMFH fluorogenic substrate, fluorescence endpoint;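 active = compounds whose normalised, plate-corrected inhibition of enzyme fluorescence in the single-dose primary screen is 50% or more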;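 note: 0% = DMSO with enzyme and 100% = substrate without enzyme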
# KLK7 zymogen act – proKLK7 (human) activation, primary screen; P49862; purified proKLK7, EDANS-DABCYL substrate fluorescence; 100% is mature enzyme control, 0% vehicle; activation, % at 7 µM; actives 0.9% (n = 370,000);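 active = activation above the mean of all tested compounds plus 3 SD, computed per campaign excluding outliers beyond control limits, cut at about 13% in these data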
# ADAM17 inh – inhibits human ADAM17 | recombinant ADAM17, EDANS/DABCYL FRET peptide cleavage | P78536 | actives 0.83% (n = 370,000) | inhibition, % at 6.95 µM;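 active = inhibition above the mean of compounds lying between control limits plus 3 SD, set per campaign, cut at about 8.5% in these data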;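 note: 0% = DMSO-only wells as the low control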
# NR3A LBD binder – modulators (binders) of human NR3A ligand-binding domain. NR3A LBD differential scanning fluorimetry, Tm shift; 0% = protein alone, 100% = glycine-bound protein. Tm shift relative to glycine control, % at 25 µM. actives 2.5% (n = 340,000);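 active = melting temperature shift of at least 10% of the positive control shift, at one fixed dose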
# ADAM10 ctr – ADAM10 inhibition, counter-screen for ADAM17 exosite hits; AID 743256; inhibition, % at 6.95 µM; actives 47% (n = 2,900); shares compounds with ADAM17 inh; recombinant ADAM10, EDANS/DABCYL FRET peptide cleavage, 3 h;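 active = mean inhibition over the triplicate runs exceeds the activity threshold set in the earlier primary screen, cut at about 20% in these data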;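 note: 0% = DMSO wells and 100% = marimastat wells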
# ADAM17 confirm – confirmation of inhibitors of human ADAM17 | actives 65% (n = 2,900) | shares compounds with ADAM17 inh | AID 743257 | recombinant ADAM17, EDANS/DABCYL QFRET peptide cleavage | inhibition, % at 6.95 µM;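 active = mean inhibition across replicates above the hit cutoff set in the primary screen, cut at about 8.5% in these data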;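 note: 0% = DMSO wells and 100% = marimastat wells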
# The depositor's hits bear a star; · = not tested or not shown.
SMILES,ADAM10 inh,FAS TE block,KLK7 zymogen act,ADAM17 inh,NR3A LBD binder,ADAM10 ctr,ADAM17 confirm
CCCc1cc(C(=O)Cc2ccc(C(=O)OCC)o2)c(O)cc1O,5,2,1,2,-6,·,·
ON=C(c1ccccc1)c1ccc2c3c(cccc13)CC2,2,9,0,12*,·,20*,9.0*
O=C1C=C(c2cc(Cl)cc(Cl)c2)C[C@@H](c2ccc(F)cc2)C1,9,31,0,-4,-3,·,·
O=S(=O)(c1cccs1)N1CCCc2nc(-c3ccccc3)ccc21,-2,·,0,-2,·,·,·
COc1ccccc1NC(=O)c1ccc(Cl)c(S(=O)(=O)N2CCCCC2)c1,14,19,1,10*,0,3,3
Cc1cccn2c(=O)c3cc(C(=O)NC4CCCCC4C)n(C)c3nc12 (stereo not given),-195,6,-4,-65,0,·,·
Cc1ccc(S(=O)(=O)N(C)CC(=O)NNC(=O)Cc2cccc(F)c2)cc1,4,-7,-1,-1,1,·,·
Cc1ccccc1CNC(=O)C1CCC(CNS(=O)(=O)c2cccc3cccnc23)CC1 (stereo not given),0,·,-1,1,·,·,·
CN(Cc1ccccc1)C(=O)c1ccc(NC(=O)Cc2ccc(NC(=O)C3CCN(C(=O)C4CCCC4)CC3)cc2)cc1,3,-4,1,9.1*,-3,33*,9.2*
O=C(/C=C/c1ccccc1Cl)Nc1cccc(O)c1,6,6,0,9.2*,30*,2,4
O=C(Nc1ccc(Br)cc1)OC1CC2CC1[C@H]1CCCCN1[C@H]2Cc1ccccc1 (stereo not given in full),-2,·,0,0,·,·,·
COc1cccc(-c2cnc3c(NC=O)cc(-c4ccccc4)cn23)c1,-25,20,-1,-9,·,·,·
Cc1cc(C)c2sc(N(CCN(C)C)C(=O)c3ccc4ccccc4c3)nc2c1,3,21,-1,10*,1,8,8
Cc1ccc(CN2CCCCC(NC(=O)c3ccc4ccccc4c3)C2=O)cc1 (stereo not given),6,·,0,3,·,·,·
Cc1cc(C)nc(NC(=O)C(c2ccccc2)c2ccccc2)n1,-4,-5,0,8.7*,2,-6,3
Cc1ccc(S(=O)(=O)N(C)C)cc1NC(=O)COC(=O)CCC1CCCC1,1,2,-1,-1,-1,·,·
O=c1c(Cc2ccc(Cl)cc2Cl)c(O)ccn1Cc1ccc(Cl)cc1,19,20,0,11*,22*,26*,16*
Cn1c(COc2ccccc2)nnc1SCC(=O)Nc1ccc(S(=O)(=O)Nc2nccs2)cc1,-1,·,-1,0,·,·,·
O=C(CSc1nnc(-c2ccccn2)n1-c1ccccc1)c1ccc2c(c1)OCO2,2,·,-1,2,·,·,·
CCOC(=O)N1CCN(C(=O)C[C@H]2C[C@@]3(C(=O)OC)C(=C[C@H](C4CCCC4)O[C@@H]3C)N(Cc3ccc(Cl)cc3Cl)C2=O)CC1,6,·,1,3,·,·,·
Cc1ccc(C)c(NC(=O)CSc2nnc(-c3cc(C)[nH]n3)n2N)c1,-4,-6,-1,11*,0,-3,-2
NS(=O)(=O)c1ccc(N/N=C/c2ccc(O)c(O)c2O)c([N+](=O)[O-])c1,9,5,0,1,-5,·,·
C=CCNC(=O)N1CCN(Cc2nc3ccccc3c(=O)[nH]2)CC1,-8,·,0,0,·,·,·
CC(=O)NC12CC3CC(C1)CC(C(=O)Nc1nc4ccc(F)cc4s1)(C3)C2,-4,3,-1,8.6*,-3,-2,2
Cc1ccc(C)c(NC(=O)Cn2nnc(-c3ccncc3)n2)c1,1,·,0,-2,·,·,·
SMILES,ADAM10 inh,FAS TE block,KLK7 zymogen act,ADAM17 inh,NR3A LBD binder,ADAM10 ctr,ADAM17 confirm
COc1ccc2ccccc2c1/C=N/NC(=O)c1cccc(Br)c1,-5,11,-2,1,4,·,·
COc1ccc(C(=O)N2CCCC(c3cc(C(=O)NCc4ccc(F)cc4)no3)C2)cc1 (stereo not given),6,-6,0,8.8*,·,-6,-2
N#Cc1ccc(S(=O)(=O)N2CCCc3nc(-c4ccc(F)cc4)ccc32)cc1,-6,·,1,-4,·,·,·
Cc1ccccc1OCCC(=O)OCC(=O)Nc1cc(S(=O)(=O)N2CCOCC2)ccc1Cl,18,15,1,11*,1,7,7
COc1ccc(-c2cc(C3CCN(c4ccc(C(C)=O)cc4[N+](=O)[O-])CC3)[nH]n2)cc1,33*,22,1,13*,0,32*,19*
Cc1ccc(NC(=O)CSc2nnc(-c3n[nH]c4ccccc34)n2-c2ccccc2)c(C)c1,19,4,1,9.3*,-3,4,10*
Cc1cc(F)cc(-c2cc(C(=O)NCc3cccc(Cl)c3)[nH]n2)c1,12,9,0,9.1*,·,6,2
Cc1cc(C(=O)CCC(=O)N(C)CC(=O)Nc2ccccc2Br)c(C)s1,6,-1,0,11*,1,-10,-1
Cc1ccc(C)c(N(CC(=O)Nc2ccccc2C(=O)NCc2ccco2)S(=O)(=O)c2ccccc2)c1,12,33,-1,9.6*,4,23*,16*
COC(=O)[C@]12C[C@H](CC(=O)NCc3cccc4ccccc34)C(=O)N(CCC3=CCCCC3)C1=C[C@H](C(C)(C)C)O[C@@H]2C,-1,·,0,-2,·,·,·
CCC(=O)Nc1nnc(C)s1,6,-3,0,12*,-1,-1,6
COC(=O)C1=C(C)N=C2SCCC(=O)N2C1c1ccc(OC(=O)c2ccco2)cc1 (stereo not given),16,5,-1,17*,-1,1,1
CC(Oc1ccc(Cl)cc1)c1ccnn1S(=O)(=O)c1ccccc1 (stereo not given),3,25,0,8.9*,5,15,15*
Cc1ccc(OC(C)C(=O)Nc2ccc(Cl)cn2)c([N+](=O)[O-])n1 (stereo not given),-12,10,0,-1,0,·,·
COc1ccc(NC(=O)c2nc(C)c(C3(C)CC(c4cccnc4)=NO3)s2)cc1 (stereo not given),11,8,1,11*,0,18,10*

# Assay outcomes from PubChem BioAssay.
